From PubChem BioAssay (Tox21) come the findings set out here.

Values without a mark were called inactive. Inconclusive results are not listed. Active and inactive are the calls of the source. Unless noted, the call rests on the fitted dose curve.

Test [1] can be described thus: Nuclear factor erythroid 2-related factor 2/antioxidant responsive element (Nrf2/ARE) small molecule agonists: qHTS cell viability counter screen in human keratinocytes (AID 1919968; active means well fitted curve in the direction sought with a large enough effect in the repeat runs; an effect the other way counts as inactive or inconclusive; further: nearly all actives have a fitted effect of over 55% in size). Put shortly: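 Fluorescence read-out from CellTiter-Fluor after 1 h at 37 C. Wells held HaCaT-derived ARE-luciferase reporter cells (1,500/well) treated 23 h with DMSO-dissolved compounds. Run in the same wells as the luciferase agonist read.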
(qHTS replaces the single test concentration by a dilution series.)

Test [2] concerns the target Gonadotropin-releasing hormone receptor (Homo sapiens) (UniProt P30968). Description: Human gonadotropin-releasing hormone receptor (GnRHR) small molecule agonists, calcium flux assay in GnRHR-HEK293 cells (AID 1920063). Further: nearly all actives have a fitted effect of over 35% in size. Put shortly: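 Calcium-dye fluorescence, Ex/Em=480/540, recorded every 1 sec over 3 min after compound addition to GnRHR-HEK293 cells. Cells had been seeded 18 hours earlier and dye-loaded for 1 hour at 37 C. Fifteen concentrations, triplicates.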

Test [3] deals with KiSS-1 receptor (Homo sapiens) (UniProt Q969F8). The test is described as follows: Human kisspeptin (KISS1R) small molecule agonists, calcium flux assay in KISS1R-HEK293 cells (AID 1920064; active means well fitted curve in the direction sought with a large enough effect in the repeat runs; an effect the other way counts as inactive or inconclusive). The method, boiled down:
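Calcium flux read-out: kinetic fluorescence at Ex/Em=480/540, 1 s intervals over 3 min, after pin-tool compound addition to dye-loaded KISS1R-HEK293 cells. Fifteen concentrations, triplicates.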
In general terms: Calcium assays in cells follow changes in intracellular calcium, usually with a dye or a luminescent sensor.

Test [4] in a line: G protein-coupled receptor (GPCR) small molecule agonists, calcium flux assay: HEK293 wild type cell line counter screen (AID 1920065). Put shortly: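 Agonist mode; 18 h seeding at 37 C, 1 h dye load at 37 C; compounds pinned from DMSO, ATP as positive control; kinetic fluorescence 480/540 nm, 3 min, 1 s reads; 15 concentrations, triplicate.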
Test [5] is described as follows: p53 small molecule agonists, cell-based qHTS assay with human liver microsomes (AID 1963577). Put shortly: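 Compounds act here after metabolic activation: human liver microsomes and NADPH, both at 0.5 mg/mL final, were co-added to p53RE-bla cells. Incubation ran 16 h at 37 C, followed by LiveBLAzer detection.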
Test [6] can be described thus: p53 small molecule agonists, cell-based qHTS assay with rat liver microsomes (AID 1963578). Put shortly: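 Read-out is beta-lactamase reporter fluorescence (LiveBLAzer, 2 h, room temperature, dark) in p53RE-bla cells treated 16 h at 37 C with compound, rat liver microsomes and NADPH, both 0.5 mg/mL final.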
Test [7] can be described thus: p53 small molecule agonists, cell-based qHTS assay with human liver microsomes: qHTS cell viability counter screen (AID 1963579). Further: nearly all actives have a fitted effect of over 45% in size. Put shortly: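 Cells carrying the p53 response-element beta-lactamase reporter are treated for 16 h at 37 C with test compounds in the presence of human liver microsomes and NADPH (both 0.5 mg/mL final); ATP-based CellTiter-Glo luminescence then reports viability.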

Test [8] in a line: p53 small molecule agonists, cell-based qHTS assay with rat liver microsomes: qHTS cell viability counter screen (AID 1963580). Further: nearly all actives have a fitted effect of over 45% in size. Put shortly: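 Rat liver microsome (0.5 mg/mL final) and NADPH (0.5 mg/mL final) co-incubation with compounds for 16 h at 37 C on HCT-116 p53RE-bla cells; cytotoxicity taken from intracellular ATP luminescence.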
The nature of test [9]: p53 small molecule agonists, cell-based qHTS assay: qHTS cell viability counter screen (AID 1963581). Further: nearly all actives have a fitted effect of over 45% in size. Put shortly:
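Cytotoxicity read-out: ATP-based luminescence (CellTiter-Glo, 30 min RT) measured in the same wells as the p53 reporter assay, HCT-116 p53RE-bla cells, 16 h compound exposure at 37 C.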

Test [10] is described as follows: p53 small molecule agonists, cell-based qHTS assay (AID 1963582; active means well fitted activation curve with a large enough effect in the signal ratio in the repeat runs, not every such curve was filed as active; the % refers to the signal ratio). Put shortly:
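Fluorescence intensity read-out of a beta-lactamase reporter under a p53 response element. Cells were exposed to DMSO-dissolved compounds for 16 h at 37 C, then developed with FRET substrate for 2 h at RT.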

Test [11] has as its target 5-hydroxytryptamine receptor 2A (Homo sapiens) (UniProt P28223). Description: 5-hydroxytryptamine receptor 2A (HTR2A) small molecule antagonists, cell-based qHTS assay (AID 1963586). Further: nearly all actives have a fitted effect of over 45% in size. Further: potency means the concentration at half of the fitted maximal effect. The method, boiled down:
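CHO cells stably expressing human HTR2A were plated for 18 h at 37 C, then loaded with calcium dye for 1 h. Compounds were preincubated 5 min at room temperature before DOI (4 nM solution) was added. Kinetic fluorescence was read for 3 min.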

The target is the same in test [12]. The test is described as follows: 5-hydroxytryptamine receptor 2A (HTR2A) small molecule agonists, cell-based qHTS assay (AID 1963587). Further: nearly all actives have a fitted effect of over 30% in size. Further: potency means the concentration at half of the fitted maximal effect. Put shortly: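 Kinetic calcium-flux fluorescence (2 min, 1 sec intervals) after compound addition in agonist mode. HTR2A-CHO cells were cultured 18 h, then dye-loaded 1 h at 37 C.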
Test [13] addresses Muscarinic acetylcholine receptor M1 (Homo sapiens) (UniProt P11229). Description: Cholinergic receptor muscarinic 1 (CHRM1) small molecule antagonists, cell-based qHTS assay (AID 1963588). Further: nearly all actives have a fitted effect of over 40% in size. The method, boiled down:
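Compounds were tested at 15 concentrations in three independent runs. Dye-loaded CHRM1-CHO cells were exposed 5 min at room temperature before stimulation by acetylcholine added at 50nM. Intracellular calcium was read kinetically on FDSS for 3 min.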

The target is the same in test [14]. Description: Cholinergic receptor muscarinic 1 (CHRM1) small molecule agonists, cell-based qHTS assay (AID 1963589). Further: nearly all actives have a fitted effect of over 35% in size. The method, boiled down: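 Calcium flux read-out: kinetic fluorescence at 1 sec intervals after pin-tool compound addition to dye-loaded CHRM1-CHO cells (human M1). Agonist mode; 15 concentrations tested in triplicate independent runs.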
Test [15] is described as follows: cAMP Responsive Elements (CRE) small molecule agonists, cell-based qHTS assay (AID 1963590). The method, boiled down: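 Beta-lactamase reporter readout: LiveBLAzer B/G FRET substrate, 2 h at room temperature, added after 3 h compound treatment of CRE-bla HEK 293T cells at 37 C/5% CO2.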
Test [16] can be described thus: cAMP Responsive Elements (CRE) small molecule antagonists, cell-based qHTS assay (AID 1963591; active means well fitted inhibition curve with a large enough effect in the signal ratio in the repeat runs, not every such curve was filed as active; the % refers to the signal ratio). Put shortly: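 HEK293T CRE-bla; 18 h preincubation; compound pin-transfer; NKH477 0.25 uM final, 3 h, 37 C; LiveBLAzer FRET substrate 2 h RT.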
The target in test [17] is Beta-2 adrenergic receptor (Homo sapiens) (UniProt P07550). The test is described as follows: Adrenergic beta2 receptor (ADRB2) small molecule antagonists, cell-based qHTS assay (AID 1963592). Further: series mostly up to about 92 µM; nearly all actives have a fitted effect of over 50% in size. The method, boiled down: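 Assay format: CHO-ADRB2 cells, 18-20hr seeding at 37C/5% CO2, then compound plus 1nM isoproterenol agonist mix for 0.5hr RT. Homogeneous time-resolved fluorescence cAMP detection after 1hr, expressed as 665/615 nm ratio.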

Test [18] concerns the target D(2) dopamine receptor (Homo sapiens) (UniProt P14416). Description: Dopamine D2 receptor (DRD2) small molecule agonists, cell-based qHTS assay (AID 1963594). Further: nearly all actives have a fitted effect of over 35% in size. Further: potency means the concentration at half of the fitted maximal effect. Put shortly:
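cAMP accumulation in DRD2-HEK293 cells measured by HTRF after 1 h detection; compounds added 10 min before NKH477 (200nM […]) forskolin-analogue stimulation, 30 min at room temperature, with Ro20-1724 present at 0.1 mM final.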

Test [19] shares this target. Description: Dopamine D2 receptor (DRD2) small molecule antagonists, cell-based qHTS assay (AID 1963595; active means well fitted inhibition curve with a large enough effect in the signal ratio in the repeat runs, with a control signal flat; the % refers to the signal ratio; further: potency means the concentration at half of the fitted maximal effect). The method, boiled down: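 DRD2-HEK293; 0.1 mM Ro20-1724; cpd 10 min RT; NKH477 200 nM + quinpirole 12 nM, 30 min RT; HTRF cAMP (cAMP-d2/anti-cAMP cryptate), 665/620 nm ratio after 1 h.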
Test [20] in a line: Nuclear factor erythroid 2-related factor 2/antioxidant responsive element (Nrf2/ARE) small molecule agonists: luciferase reporter gene qHTS assay in human keratinocytes (AID 1919969). Further: nearly all actives have a fitted effect of over 35% in size. For orientation: Reporter assays use an easily measured gene product as a stand-in for the process of interest.

KiSS-1 receptor (Homo sapiens), sequence (Q969F8 whole entry, looked up): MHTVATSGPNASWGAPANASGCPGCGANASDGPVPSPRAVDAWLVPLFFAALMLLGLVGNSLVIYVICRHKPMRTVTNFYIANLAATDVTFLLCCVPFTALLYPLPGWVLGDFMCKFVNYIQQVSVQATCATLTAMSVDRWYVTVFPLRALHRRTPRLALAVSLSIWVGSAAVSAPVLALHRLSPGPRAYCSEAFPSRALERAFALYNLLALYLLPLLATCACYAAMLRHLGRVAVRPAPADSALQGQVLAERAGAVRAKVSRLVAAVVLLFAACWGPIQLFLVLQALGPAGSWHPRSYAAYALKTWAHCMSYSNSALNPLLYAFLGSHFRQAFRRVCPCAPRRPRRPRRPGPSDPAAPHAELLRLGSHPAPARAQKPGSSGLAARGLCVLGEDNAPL
5-hydroxytryptamine receptor 2A (Homo sapiens), sequence (P28223 whole entry, looked up): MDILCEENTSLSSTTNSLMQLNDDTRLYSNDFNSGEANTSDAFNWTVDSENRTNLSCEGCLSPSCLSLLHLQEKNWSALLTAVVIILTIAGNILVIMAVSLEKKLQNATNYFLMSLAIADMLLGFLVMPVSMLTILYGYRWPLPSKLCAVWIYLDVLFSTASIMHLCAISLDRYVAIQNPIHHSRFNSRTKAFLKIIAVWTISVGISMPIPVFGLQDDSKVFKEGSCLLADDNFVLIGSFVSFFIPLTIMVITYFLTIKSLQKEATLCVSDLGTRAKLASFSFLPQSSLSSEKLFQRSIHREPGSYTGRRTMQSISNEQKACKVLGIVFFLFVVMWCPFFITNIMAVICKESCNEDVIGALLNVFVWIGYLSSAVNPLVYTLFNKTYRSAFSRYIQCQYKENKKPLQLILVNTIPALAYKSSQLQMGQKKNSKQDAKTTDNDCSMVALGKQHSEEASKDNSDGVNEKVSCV
D(2) dopamine receptor (Homo sapiens), sequence (P14416 whole entry, looked up): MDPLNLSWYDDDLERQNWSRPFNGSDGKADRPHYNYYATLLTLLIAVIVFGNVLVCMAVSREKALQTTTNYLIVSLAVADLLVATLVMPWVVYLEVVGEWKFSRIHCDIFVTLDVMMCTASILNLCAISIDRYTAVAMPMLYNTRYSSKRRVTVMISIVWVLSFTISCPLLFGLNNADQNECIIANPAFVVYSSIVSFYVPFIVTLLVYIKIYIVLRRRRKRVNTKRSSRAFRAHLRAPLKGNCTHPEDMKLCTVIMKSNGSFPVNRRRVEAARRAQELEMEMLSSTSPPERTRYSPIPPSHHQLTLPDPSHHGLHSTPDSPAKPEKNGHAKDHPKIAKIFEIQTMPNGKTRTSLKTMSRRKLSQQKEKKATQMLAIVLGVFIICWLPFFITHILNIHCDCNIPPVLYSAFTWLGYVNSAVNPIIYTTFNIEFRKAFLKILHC
Gonadotropin-releasing hormone receptor (Homo sapiens), sequence (P30968 whole entry, looked up): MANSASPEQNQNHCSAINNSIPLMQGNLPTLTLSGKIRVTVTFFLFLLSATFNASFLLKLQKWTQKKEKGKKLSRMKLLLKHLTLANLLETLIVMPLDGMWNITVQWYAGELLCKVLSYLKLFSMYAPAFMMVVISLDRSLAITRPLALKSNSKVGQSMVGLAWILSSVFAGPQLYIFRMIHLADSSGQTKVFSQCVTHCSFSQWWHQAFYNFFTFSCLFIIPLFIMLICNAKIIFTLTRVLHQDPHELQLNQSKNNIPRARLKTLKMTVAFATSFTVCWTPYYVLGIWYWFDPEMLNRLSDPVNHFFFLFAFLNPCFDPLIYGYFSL
Muscarinic acetylcholine receptor M1 (Homo sapiens), sequence (P11229 whole entry, looked up): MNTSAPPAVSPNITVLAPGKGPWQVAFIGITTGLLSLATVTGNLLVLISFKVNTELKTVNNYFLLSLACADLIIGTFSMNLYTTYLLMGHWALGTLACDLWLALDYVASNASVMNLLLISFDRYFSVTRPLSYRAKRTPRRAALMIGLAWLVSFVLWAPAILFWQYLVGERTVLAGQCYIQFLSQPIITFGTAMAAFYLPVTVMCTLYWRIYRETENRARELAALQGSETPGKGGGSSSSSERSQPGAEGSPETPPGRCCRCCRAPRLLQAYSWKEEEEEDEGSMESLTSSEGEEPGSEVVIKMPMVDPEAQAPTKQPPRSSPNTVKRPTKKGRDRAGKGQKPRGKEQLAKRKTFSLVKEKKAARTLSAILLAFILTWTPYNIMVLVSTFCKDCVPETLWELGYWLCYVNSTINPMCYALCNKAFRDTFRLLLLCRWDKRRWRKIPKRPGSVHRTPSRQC
Beta-2 adrenergic receptor (Homo sapiens), sequence (P07550 whole entry, looked up): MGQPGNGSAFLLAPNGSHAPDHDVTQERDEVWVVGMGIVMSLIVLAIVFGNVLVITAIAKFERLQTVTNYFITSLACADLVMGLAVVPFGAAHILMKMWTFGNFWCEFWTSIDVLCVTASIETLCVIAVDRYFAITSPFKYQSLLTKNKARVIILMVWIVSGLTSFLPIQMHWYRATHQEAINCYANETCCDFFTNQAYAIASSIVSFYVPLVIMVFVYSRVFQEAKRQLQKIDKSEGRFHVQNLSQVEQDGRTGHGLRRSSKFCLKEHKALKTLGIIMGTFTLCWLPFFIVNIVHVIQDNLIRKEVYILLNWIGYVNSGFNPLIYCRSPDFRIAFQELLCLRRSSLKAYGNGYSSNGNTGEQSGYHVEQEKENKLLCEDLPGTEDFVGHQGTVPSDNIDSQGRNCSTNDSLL

With `c1coc(-c2nc3ccccc3[nH]2)c1`, the Potency result in [1], in [2], in test [3], in test [4], in [5] and in test [6] was “inactive” in each case. For the same molecule, the Potency entry in test [7], in test [8], in test [9], in test [10], in test [11] and in test [12] was “inactive” in each case. The Potency entry in [13], in test [14], in [15], in test [16], in test [17] and in [18] was “inactive” in each case. Besides, the Potency entry in [19] was “inactive”.

For `CC(C)(C)c1ccc(OP(=O)(Oc2ccccc2)Oc2ccccc2)cc1`, the Potency entry in test [1], in test [20], in [3], in test [5], in [7] and in test [8] was “inactive” in each case. In addition, the Potency result in test [9], in test [10], in [12], in test [13], in test [14] and in test [15] was “inactive” each time. The Potency entry in test [16], in [17], in test [18] and in test [19] was “inactive” throughout.

As for `CCOP(=S)(OCC)SCSc1ccc(Cl)cc1`, the Potency result in [1], in test [20], in test [3], in [7], in [8] and in [9] was “inactive” in each case. For the same molecule, the Potency entry in test [11], in test [12], in test [13], in [14], in test [15] and in test [17] was “inactive” in each case. In addition, the Potency result in test [18] and in test [19] was “inactive” throughout.

As to `CC(C)(C)NC[C@H](O)c1ccc(O)cc1Cl`, the Potency result in test [1], in test [20], in test [4], in test [5], in test [6] and in [7] was “inactive” throughout. The Potency result in [8], in test [9], in test [10], in test [12], in test [13] and in test [14] was “inactive” each time. Also, the Potency entry in test [16] and in [18] was “inactive” throughout. Besides, the Potency in test [19] was 84.1 nM (active).

Consider `CCCN(CCC)CCc1c[nH]c2ccccc12`, for which the Potency result in [1], in test [2], in test [3], in test [4], in test [5] and in [6] was “inactive” throughout. The Potency result in [7], in test [8], in test [9], in test [10], in [13] and in test [14] was “inactive” in each case. Besides, the Potency result in [15], in [16], in test [17] and in test [19] was “inactive” throughout. For the same molecule, the Potency in test [11] was 13.1 nM (active); in test [12], 4.3 nM (active); in test [18] it was 21400 nM (active).

With `OC(Cn1cncn1)(c1ccc(F)cc1)c1ccccc1F` (configuration not stated), the Potency result in [1], in test [20], in test [4], in test [5], in test [6] and in [7] was “inactive” each time. Besides, the Potency result in test [9], in test [10], in [11], in test [12], in [14] and in test [15] was “inactive” throughout. Moreover, the Potency entry in test [16], in test [18] and in test [19] was “inactive” each time.

Turning to `[O]=[Cd]`, the Potency result in [1], in test [2], in [3], in [4], in [5] and in test [6] was “inactive” throughout. The Potency entry in test [7], in test [8], in test [9], in [10], in test [11] and in [12] was “inactive” each time. For the same molecule, the Potency result in test [13], in test [14], in test [15], in test [16], in [17] and in test [18] was “inactive” in each case. In addition, the Potency result in [19] was “inactive”.
